The values that follow come from PubChem BioAssay (NCATS).

Results filed as inconclusive are left out. Unmarked numbers belong to inactive results. Active and inactive are the calls of the source. Calls come from the whole dose curve; as a rule, active = well fitted curve in the direction sought with a large enough effect; inconclusive = small, poorly fitted or top-dose-only effect, or another doubt; inactive = no such curve, though single readings can be large; an effect the other way counts as inactive or inconclusive.

Test [1] in a line: P-glycoprotein substrates identified in KB-3-1 adenocarcinoma cell line, qHTS therapeutic library screen (AID 1346986). Note: nearly all actives have a fitted effect of over 60% in size. In outline: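 Compounds were tested in dose-response against KB-3-1 and KB-8-5-11 cells at 37 degree C for 72 h, and viability was measured by luminescence. AC50 values came from curve fitting with class-based activity calls.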
The nature of test [2]: P-glycoprotein substrates identified in KB-8-5-11 adenocarcinoma cell line, qHTS therapeutic library screen (AID 1346987). For activity change, negative = cytotoxicity: series mostly up to about 44 µM; % is set by controls: 0 for no effect and ±100 for the full control effect. Note: nearly all actives have a fitted effect of over 65% in size. In outline: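 KB-8-5-11: colchicine-selected sub-line of KB-3-1 over-expressing P-gp; assay medium lacked colchicine. 72 h drug exposure at 37 degree C, CellTiter-Glo.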
For orientation: qHTS replaces the single test concentration by a dilution series.

As for `O=C(O[C@H]1[C@@H]2C[C@@H]3OC[C@@](O)([C@H]2[C@H](O[C@@H]2O[C@H](CO)[C@@H](O)[C@H](O)[C@H]2O)O3)[C@@H]1O)c1ccccc1`, the Potency result in test [1] and in test [2] was “inactive” throughout.
As to `Clc1ccc2c(c1)C1=NCCN1c1c(-c3noc(C4CC4)n3)ncn1-2`, the Potency result in test [1] and in test [2] was “inactive” each time.
As to `C/C=C(\C)C(=O)O[C@H]1[C@H](O)[C@]2(COC(C)=O)[C@H](O)C[C@]3(C)C(=CCC4[C@@]5(C)CC[C@H](O[C@@H]6O[C@H](C(=O)O)[C@@H](O[C@@H]7O[C@H](CO)[C@@H](O)[C@H](O)[C@H]7O)[C@H](O)[C@H]6O[C@@H]6O[C@H](CO)[C@@H](O)[C@H](O)[C@H]6O)[C@](C)(CO)C5CC[C@]43C)[C@@H]2CC1(C)C` (stereo partly specified), the outcome in test [1] is “inactive [at 9.29 µM]”. Besides, in test [2], the activity change, negative = cytotoxicity is 3.98% [at 9.29 µM].
For the molecule `CC(=O)OC1C=C(C(=O)O)C2(CO)CCC(C)C(C)(CCc3ccoc3)C2C1` (stereo unspecified), the Potency result in test [1] and in test [2] was “inactive” in each case.
On to `CCC[C@@H]1C[C@@H](C(=O)N[C@@H]([C@H]2O[C@H](SC)[C@H](O)[C@@H](O)[C@@H]2O)[C@@H](C)O)N(C)C1`, for which the Potency entry in test [1] and in test [2] was “inactive” throughout.
In the case of `COC1=CC(=O)O[C@@H](/C=C/c2ccccc2)[C@@H]1O`, the Potency entry in test [1] and in test [2] was “inactive” throughout.
Consider `CC(=O)O[C@@]1(C)C[C@@H](O)[C@]2(O)C=CO[C@@H](O[C@@H]3O[C@H](CO)[C@@H](O)[C@H](O)[C@H]3O)[C@@H]21`, for which the Potency result in test [1] and in test [2] was “inactive” throughout.
As for `CO[C@@H]1CC[C@H](OC[C@]2(COC(=O)c3ccc(C)[nH]3)[C@H](OC(C)=O)CC[C@@]3(C)[C@@H]4CC=C(C)[C@@H](C5=C(O)C(=O)OC5O)[C@]4(C)CC[C@@H]32)O[C@H]1C` (stereo partly specified), the Potency result in test [1] and in test [2] was “inactive” in each case.
